Laboratory results reported in PubChem BioAssay.

Biological target: PEG-3 (UniProt Q6IN02)
Assay: inhibition of PEG-3 promoter-driven reporter – cell-based, HeLa, luciferase, CREF/GAPDH counter-screen panel, dose response (AID 624167)
Conditions: CREF/GAPDH counter-screens; HeLa PEG-Prom luciferase reporter, overnight, run 2, dose range 1, at 100 µM (top of the series) unless noted

PEG-3, sequence (Q6IN02 whole entry, looked up): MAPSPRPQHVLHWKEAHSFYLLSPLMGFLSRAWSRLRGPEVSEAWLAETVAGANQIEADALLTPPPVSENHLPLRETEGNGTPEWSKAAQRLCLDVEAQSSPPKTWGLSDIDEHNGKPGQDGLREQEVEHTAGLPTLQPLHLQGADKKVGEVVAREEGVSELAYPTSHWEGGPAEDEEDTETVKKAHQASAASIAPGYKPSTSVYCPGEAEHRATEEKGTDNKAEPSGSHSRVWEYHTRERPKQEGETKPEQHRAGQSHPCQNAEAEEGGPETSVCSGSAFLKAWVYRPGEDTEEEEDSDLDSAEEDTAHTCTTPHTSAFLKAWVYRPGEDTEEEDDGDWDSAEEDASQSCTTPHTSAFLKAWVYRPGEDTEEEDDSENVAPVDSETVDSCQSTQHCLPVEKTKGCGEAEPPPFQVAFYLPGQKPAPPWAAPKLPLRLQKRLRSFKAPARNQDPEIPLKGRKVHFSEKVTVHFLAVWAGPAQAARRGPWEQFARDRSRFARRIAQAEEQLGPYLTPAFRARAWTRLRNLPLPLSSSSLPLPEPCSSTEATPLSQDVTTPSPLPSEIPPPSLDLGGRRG

| Structure (SMILES) | inhibition |
| --- | --- |
| CCOc1cccc2sc(N(CCCN(C)C)C(=O)c3ccc(S(=O)(=O)N(CC)Cc4ccccc4)cc3)nc12 | 101% |
| CCCN(CCC)CCCNC(=S)Nc1ccc2nc(N3CCCC3)cc(C)c2c1 | 98.1% |
| c1ccc(-c2cc(-c3nc4ccccc4[nH]3)c3ccccc3n2)cc1 | 88.6% |
| COc1ccc(C2NCCc3c2[nH]c2ccccc32)cc1COc1ccc(F)cc1 (centres undefined) | 101% |
| COc1ccccc1CN(C)C(=O)c1cc(-c2cc(OC)c(OC)c(OC)c2)nc2ccccc12 | 84.7% |
| CCN1CCCC1CN(Cc1cc2ccc(C)cc2[nH]c1=O)C(=S)Nc1ccc(OC)cc1 (centres undefined) | 99.5% |
| Cc1ccc2nc(N(CCCN(C)C)C(=O)c3ccc4c(c3)CCCC4)sc2c1 | 101% |
| COc1ccc(C2c3ccc4ccccc4c3Oc3ncn(CCCO)c(=N)c32)cc1 (centres undefined) | 101% |
| C[C@@H](NCCCn1cnc2c(OCc3ccccc3)ncnc21)c1cccc2ccccc12 | 101% |
| CCc1nc(Nc2ccc(N3CCN(C(C)=O)CC3)cc2)c2oc3ccccc3c2n1 | 99.9% |
| CC(NS(=O)(=O)OCC(Cl)(Cl)Cl)c1ccc(C(C)(C)C)cc1 (centres undefined) | 97.9% |
| COCOCCn1cc(CN2CCS(=O)(=O)N(Cc3ccc(-c4ccc(Cl)c(Cl)c4)cc3)C(C(C)C)C2=O)nn1 (centres undefined) | 97.8% |
| O=S(=O)(Nc1cccc2ncccc12)c1cccs1 | 96.5% |
| CN(C)C=NC(=O)c1[nH]c2ccc(Cl)cc2c1-c1ccccc1 | 96.5% |
| Cn1cc(CN2CCCC(C(=O)Nc3ccc(-c4cccc(F)c4)cc3)C2)cn1 (centres undefined) | 102% |
| NCCCNc1nc(N)c([N+](=O)[O-])c(NC2CCCCC2)n1 | 102% |
| c1cc2c3c(cccc3c1)NC1(CCC3(CC1)Nc1cccc4cccc(c14)N3)N2 | 102% |
| CN(C)CCNc1ncnc2c1ncn2[C@H]1CN(Cc2ccc(-c3ccccc3)cc2)C[C@@H](CO)O1 | 101% |
| Cc1ccc(-n2cc(CNCCCn3ccnc3C)c(-c3ccc(F)cc3)n2)cc1 | 98.7% |
| Cc1ccc2cccc(OCC(=O)Nc3cccc(S(=O)(=O)N4CCCC4)c3)c2n1 | 97.2% |

| Structure (SMILES) | inhibition |
| --- | --- |
| Cc1cc(Br)ccc1NC(=O)CN1C(=O)C2C3CC(c4ccccc4)C(C3)C2C1=O (centres undefined) | 92.1% |
| Cc1cc2c(c(/C=C/C(=O)c3ccccc3)c1)OC1(C=C2)Oc2ccccc2C(=O)N1C (centres undefined) | 101% |
| CC(=O)N1CCN(c2cc(-c3ccccc3)nc3cc(-c4cccc(Cl)c4)nn23)CC1 | 95.5% |
| CCCCN(C)CCNC(=O)c1cc(-c2cccnc2)nc2ccc(S(=O)(=O)N3CCC(C)CC3)cc12 | 96.1% |
| COc1ccc2sc(N(CCCN(C)C)C(=O)c3ccc(S(=O)(=O)N4CCCc5ccccc54)cc3)nc2c1 | 102% |
| OCCN1CCN(C2CCC(c3ccc(F)cc3)c3ccc(F)cc32)CC1 (centres undefined) | 101% |
| Cc1nc(-c2ccc(F)cc2)c(CC(=O)N(C)CC(=O)Nc2ccc(Cl)c(C(F)(F)F)c2)s1 | 102% |
| O=S(=O)(NC1CC(NS(=O)(=O)OCC(Cl)(Cl)Cl)C2CCCCC12)OCC(Cl)(Cl)Cl (centres undefined) | 99.2% |
| CN1CCN(CCNC(=O)c2ccc3nc(-c4ccc(F)cc4)c(-c4ccc(F)cc4)nc3c2)CC1 | 98.2% |
| COc1cc(-c2cc(C(=O)Nc3cc(S(=O)(=O)N4CCOCC4)ccc3C)c3ccccc3n2)cc(OC)c1OC | 61.8% |
| O=C(C=Cc1ccccn1)c1ccccc1 | 101% |
| CN(Cc1ccccc1)C(=O)c1ccc(Nc2nc(C(N)Cc3ccccc3)cs2)nc1 (centres undefined) | 101% |
| COc1ccc2c(c1)[nH]c1c(=O)n(/N=C/C3C(C)C=C(C)CC3C)c(=O)[nH]c12 (centres undefined) | -83.6% |
| O=C(CN1CCN(Cc2ccccc2Cl)CC1)N=Nc1c(O)[nH]c2ccccc12 | 90.4% |
| CC(C)NC(=O)NC(=O)COC(=O)c1c2c(nc3ccccc13)CCC2 | 93.6% |
| O=C(C[C@H]1C[C@H](C(=O)N2CCCCC2)[C@@]2(CCc3ccccc3)c3[nH]c4ccc(Cl)cc4c3CCN2C1=O)NCCc1ccccn1 | 93.1% |
| CCN(Cc1ccccc1)S(=O)(=O)c1ccc(C(=O)N(CCCN(C)C)c2nc3cc4c(cc3s2)OCCO4)cc1 | 101% |
| COc1ccc(C23CC4CC(CC(C4)C2)C3)cc1C(=O)NCCN(C)C | 102% |
| Cc1ccc(N2CC(C(=O)Nc3nccs3)CC2=O)cc1Cl (centres undefined) | 63.6% |
